NPC1 promoter act: NPC1 promoter activation. Huh7 NPC1 promoter luciferase reporter, 24 h. Potency, µM (top dose mostly 9.22 µM), usual class: activators. 2.4% of 320,000 active. AID 485313; further: nearly all actives have a fitted effect of over 60% in size
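NPC1 promoter–luciferase Huh7 cells; 24 h compound; luminescence.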
ELG1 genotox: genotoxicity induction in ELG1-luciferase HEK293T cells; HEK293T ELG1-luciferase reporter, luminescence, 16 h; Potency, µM (series often up to 46 µM), hits mostly activators; 1.3% of 330,000 active; AID 504466; further: nearly all actives have a fitted effect of over 60% in size
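Step 1: seed 2,000 HEK293T ELG1-luciferase cells per well. Step 2: add compound or DMSO, incubate 16 hr at 37 °C. Step 3: ONE-Glo, 30 min at room temperature, read luminescence.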
KinaseGlo FLuc: Kinase-Glo luciferase inhibition (counter-screen) | Kinase-Glo luciferase, ATP luminescence, 8 min | Potency, µM (highest dose often 38.3 µM), actives largely listed as inhibitors | 0.28% of 200,000 active; further: nearly all actives have a fitted effect of over 60% in size
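Inhibition of Kinase-Glo luciferase light generation was assessed at 10 uM ATP in pH 7.2 imidazole buffer, with luminescence measured after eight minutes at ambient temperature.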
FLuc counter: inhibits or activates purified firefly luciferase, miR-21 counter-screen. P08659. purified FLuc, Km substrates, luminescence inhibition. Potency, µM (series often up to 57.5 µM), actives largely listed as inhibitors. 6.9% of 360,000 active; further: nearly all actives have a fitted effect of over 55% in size
Target sequence (P08659 whole entry, looked up): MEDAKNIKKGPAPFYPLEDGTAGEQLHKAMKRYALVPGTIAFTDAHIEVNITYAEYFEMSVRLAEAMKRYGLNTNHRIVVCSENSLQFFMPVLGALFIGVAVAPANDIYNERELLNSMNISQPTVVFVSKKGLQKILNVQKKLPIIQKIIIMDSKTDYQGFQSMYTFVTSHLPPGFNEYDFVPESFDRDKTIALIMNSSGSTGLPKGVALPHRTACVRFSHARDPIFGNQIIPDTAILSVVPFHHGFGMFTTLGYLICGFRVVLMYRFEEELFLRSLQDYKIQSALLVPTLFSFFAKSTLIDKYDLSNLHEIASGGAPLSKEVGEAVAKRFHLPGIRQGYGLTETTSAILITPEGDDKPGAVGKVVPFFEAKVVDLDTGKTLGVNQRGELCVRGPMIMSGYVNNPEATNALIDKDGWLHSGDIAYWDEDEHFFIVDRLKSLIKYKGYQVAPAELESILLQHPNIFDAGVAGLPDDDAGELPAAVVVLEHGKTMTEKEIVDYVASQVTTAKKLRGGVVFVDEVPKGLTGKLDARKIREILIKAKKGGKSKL
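Purified P. pyralis luciferase (10nM final) with 10uM D-luciferin and 10uM ATP (Km levels) in 50mM Tris acetate pH 7.5, 10mM Mg acetate, 0.01% Tween-20, 0.05% BSA; qHTS 6-point titration, ~60 µM downward; luminescence read.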
SMN2 splice up: SMN2 splice variant enhancement; HEK293 SMN2-luciferase splicing reporter, luminescence, 30-36 h; 2.8% of 210,000 active; AID 1458; Potency, µM (titrated, usually from 46.1 µM), hits mostly activators; further: nearly all actives have a fitted effect of over 55% in size
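HEK293 cells carry an SMN2 […]–luciferase reporter in which exon 7 inclusion puts luciferase in frame. Cells were plated 10-12 h before compound addition, then incubated 30-36 h at 37C. ONE-Glo luminescence was read; sodium butyrate at 4.5 mM final served as control.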
Rab9 prom act: activates the Rab9 promoter; Huh7 Rab9 promoter-luciferase reporter, luminescence, 24 h; Potency, µM (top dose mostly 9.22 µM), actives largely listed as activators; 2.8% of 320,000 active; AID 485297; further: nearly all actives have a fitted effect of over 60% in size
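Cells were plated at 1500 per well in reduced-serum medium with 10% FBS and left 2 h. Compound in DMSO was then added for 24 h at 37 °C. Reporter signal was read by luminescence after 10 min with luciferase detection reagent.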
Large screens that a line does not name were inactive. The list is not random: actives were taken first. Their share in the collection is about 7.5%. The call rests on the fitted dose curve; in most records, active means well fitted curve in the direction sought with a large enough effect; inconclusive means small, poorly fitted or top-dose-only effect, or another doubt; inactive means no such curve, though single readings can be large; an effect the other way counts as inactive or inconclusive.

Cc1ccc2nc(-c3ccc(NC(=O)COCC(=O)O)cc3)sc2c1	NPC1 promoter act inconclusive, ELG1 genotox inconclusive, FLuc counter 1.2µM, Rab9 prom act inconclusive (no result: KinaseGlo FLuc, SMN2 splice up)
CC(=O)OCC(=O)[C@]1(O)C(C)CC2C3CCC4=CC(=O)C=C[C@@]4(C)[C@]3(F)C(O)C[C@@]21C (stereo partly specified)	none (no result: NPC1 promoter act, ELG1 genotox, FLuc counter, Rab9 prom act)
COc1ccc(-n2nc([N+](=O)[O-])c(=NCc3ccc4c(c3)OCO4)n2O)cc1	NPC1 promoter act 2.24µM, ELG1 genotox inconclusive, FLuc counter inconclusive, SMN2 splice up inconclusive, Rab9 prom act inconclusive
COc1ccc(C(=O)NNC(=S)NC(=O)/C=C/c2cccs2)cc1	NPC1 promoter act 3.55µM, ELG1 genotox 20.6µM, KinaseGlo FLuc inconclusive, FLuc counter 2.69µM, Rab9 prom act 3.55µM (no result: SMN2 splice up)
CCCCc1ccc(NC(=S)N2CCN(C)CC2)cc1	FLuc counter 15µM (no result: KinaseGlo FLuc, SMN2 splice up)
Cc1csc(NC(=O)CSCC(=O)O)c1-c1nc2ccccc2s1	none (no result: KinaseGlo FLuc, SMN2 splice up)
CS(=O)(=O)Nc1ccc(C2=NN(S(C)(=O)=O)C(c3ccc4c(c3)OCO4)C2)cc1 (stereo unspecified)	NPC1 promoter act 3.16µM, ELG1 genotox inconclusive, FLuc counter 9.53µM, SMN2 splice up 11.2µM, Rab9 prom act 2.51µM
Cc1ccc(OCC(=O)Nc2ccccc2C(=O)N2CCCC2)cc1	none (no result: KinaseGlo FLuc, SMN2 splice up)
O=C(OCC(O)CO)c1ccccc1Nc1ccnc2cc(Cl)ccc12 (stereo unspecified)	none
Cc1cc(Cl)c2oc(C(=O)N(CCO)Cc3ccccc3)c(C)c2c1	ELG1 genotox inconclusive (no result: KinaseGlo FLuc, SMN2 splice up)
Cc1cc(C(=O)CSc2nnc(Nc3ccccc3F)s2)c(C)n1CC1CCCO1 (stereo unspecified)	FLuc counter 15µM
COc1ccc(NC(=O)CSCC(=O)Nc2cc(Cl)ccc2N2CCCC2)cc1	none (no result: KinaseGlo FLuc, SMN2 splice up)
O=C(c1ccccc1)c1cccc(NC(=O)c2ccc(Br)o2)c1	FLuc counter 24µM, Rab9 prom act inconclusive
N#Cc1ccc2c(c1)C[C@]1(c3ccsc3)Oc3c(c(=O)oc4ccccc34)C2O1	FLuc counter 3.09µM (no result: ELG1 genotox, KinaseGlo FLuc, SMN2 splice up)
COc1ccc(-c2nc3c(Br)c(N)c(Br)cc3o2)cc1	NPC1 promoter act 3.16µM, FLuc counter 1.35µM, Rab9 prom act inconclusive
CC(=O)Oc1ccc(/C=C2/CCc3ccccc3C2=O)cc1	ELG1 genotox inconclusive, FLuc counter 0.6µM (no result: KinaseGlo FLuc, SMN2 splice up)
C(=N\Nc1nc(Nc2ccccc2)nc(N2CCOCC2)n1)/c1c[nH]c2ccccc12	FLuc counter 4.3µM
CCCCc1ccc(Nc2ncnc3nc[nH]c23)cc1	NPC1 promoter act inconclusive, ELG1 genotox 8.2µM, FLuc counter 11µM, Rab9 prom act inconclusive
Cc1ccc(CNC(=O)Cn2cc(C(F)(F)F)ccc2=O)cc1	none
O=S(=O)(c1cccc2nonc12)N1CCN(c2ccc(F)cc2)CC1	FLuc counter 27µM (no result: SMN2 splice up)
O=C(N/N=C/c1ccco1)c1cccc(NC(=O)c2cccc(Cl)c2)c1	FLuc counter inconclusive (no result: KinaseGlo FLuc, SMN2 splice up)
CNC(=O)Cn1nc(C)c2ccccc2c1=O	Rab9 prom act 4.5µM
O=C(CN(c1ccc2c(c1)OCCO2)S(=O)(=O)c1ccccc1)N1CCN(Cc2ccccc2)CC1	none (no result: SMN2 splice up)
N#Cc1cccc(NC(=O)Nc2cccs2)c1	FLuc counter 15µM
Cc1cc(C)nc(NC(=O)COc2ccc(Cl)cc2)c1	none (no result: NPC1 promoter act, ELG1 genotox, FLuc counter, Rab9 prom act)
O=C1c2ccccc2S(=O)(=O)N1CC1CC(c2ccccc2Cl)=NO1 (stereo unspecified)	NPC1 promoter act 3.2µM, ELG1 genotox 12µM, FLuc counter 2.7µM, SMN2 splice up 4µM, Rab9 prom act 3.2µM
COc1ccc(/C(N)=N/OC(=O)c2cccc([N+](=O)[O-])c2)cc1OC	ELG1 genotox inconclusive, FLuc counter inconclusive
O=C(COc1ccc(Cl)cc1)Nc1cccc(S(=O)(=O)NCc2ccco2)c1	FLuc counter 17µM (no result: KinaseGlo FLuc, SMN2 splice up)
CNC(=S)/N=C(/Nc1ccccc1)c1ccccc1	none
N/C(=N\OC(=O)c1ccc2c(c1)OCO2)c1cccc([N+](=O)[O-])c1	ELG1 genotox inconclusive, FLuc counter 0.43µM, Rab9 prom act inconclusive

Source: PubChem BioAssay (National Center for Advancing Translational Sciences (NCATS))
